Records with an inconclusive call do not appear. The source made the active and inactive calls. The call rests on the fitted dose curve; in most records, active means well fitted inhibition curve with a large enough effect; inconclusive means small, poorly fitted or top-dose-only effect; inactive means no such curve, though single readings can be large or run the other way.
Assay: qHTS for Inhibitors of the Aldehyde Dehydrogenase Family (ALDH1A2, ALDH1A3, ALDH2, ALDH3A1) (AID 2061307); further: nearly all actives have a fitted effect of over 50% in size; on Potency: test system not described further here
Conditions: ALDH inhibition qHTS; series mostly up to 50.3 µM; activity change, negative = inhibition: at the top concentration
On the % scale 0 is the no-effect control and ±100 the full control effect; potency means the concentration at half of the fitted maximal effect.

SMILES	activity change, negative = inhibition	Potency
COc1ccc(-c2nn(-c3ccccc3)cc2C(=O)Nc2ccccc2OC)cc1	-57.3% [at 34.4 µM] (inactive)	
COc1ccc(-n2ncc3c2CCCC3NC(=O)c2cccc(C(F)(F)F)c2)cc1 (stereo not given)		11.3 µM (active)
O=C(O)c1csc(-n2nc(C(F)(F)F)cc2-c2ccc(Cl)cc2)n1	-9.54% (inactive)	
COc1ccc2c(c1)CCNC2Cc1ccc(OC)c(O)c1 (stereo not given)	-18.8% (inactive)	
COc1ccc(C(=O)O/N=C(\N)c2ccccn2)cc1		0.538 µM (active)
Cc1cn(-c2cc(NC(=O)c3ccc(C)c(N)c3)cc(C(F)(F)F)c2)cn1	19.3% (inactive)	
Cc1c2c(=O)n(-c3ccccc3)[nH]c2cc(=O)n1CCCN1CCOCC1	-3.09% (inactive)	
O=C(O)c1cccc(S(=O)(=O)N2CCC(n3nnc4cc(C(F)(F)F)ccc43)CC2)c1	-11.3% (inactive)	
CC(=O)N1CCC(Nc2ncnc3scc(-c4ccccc4)c23)CC1		6.31 µM (active)
N[C@@H](CCC(=O)O)C(=O)Nc1cccc(-c2nn3c(=O)cc(N4CCNCC4)nc3s2)c1	-3.94% (inactive)	
Brc1ccc(CN2CCC(N(CCc3ccccc3)Cc3ccccc3)CC2)cc1	-13.6% (inactive)	
O=C(Nc1ccc(S(=O)(=O)N2CCOC(c3ccccc3)C2)cc1)c1ccc(CN2CCc3ccccc3C2)cc1 (stereo not given)	1.44% (inactive)	
Oc1[nH]c2ccccc2c1N=NC(=S)Nc1cccnc1	-3.64% (inactive)	
O=C(c1ccc2ccccc2c1)c1no[n+]([O-])c1C(=O)c1ccc2ccccc2c1		5.04 µM (active)
Cc1cc(=O)n2[nH]c(NC(=O)c3cccnc3)nc2n1	-5.57% (inactive)	
COc1ccccc1CNc1ccc(N2CCCCC2)cc1		2.52 µM (active)
CC(=O)c1c(C)n(-c2ccccc2)c2ccc(O)cc12		0.798 µM (active)
N#CCc1c(Cc2ccc(S(N)(=O)=O)cc2)c(-c2ccccc2)nn1-c1nc(C(=O)O)cs1	-25.6% (inactive)	
OC[C@H]1O[C@@H](OCc2ccccc2)[C@H](O)[C@@H](O)[C@H]1O	-6.16% (inactive)	
c1ccc(CCN(Cc2ccccc2)C2CCN(C3CCCCC3)CC2)cc1		7.94 µM (active)

SMILES	activity change, negative = inhibition	Potency
Cc1nc(SCCc2nc3ccccc3[nH]2)c2oc3ccccc3c2n1	-27.6% (inactive)	
CCOc1ccc(CNC(=O)c2cnc3c(C)cccn3c2=O)cc1	0.456% [at 34.4 µM] (inactive)	
CCN1C(=O)c2ccccc2S(=O)c2ccc(C(=O)NCc3cccc(C(F)(F)F)c3)cc21 (stereo not given)	-8.59% (inactive)	
CSc1ncc(CNc2cc([N+](=O)[O-])ccc2C)c(N)n1		17.8 µM (active)
NC(=O)Nc1ccc(CNC(=O)C2Cc3ccccc3O2)cc1 (stereo not given)	-4.52% [at 34.4 µM] (inactive)	
CC(C)Oc1ccccc1NC(=O)N1CCN(c2ccccc2)CC1	-14.5% [at 34.4 µM] (inactive)	
O=C1NC(c2ccc(N3CCOCC3)cc2)(c2ccsc2)CC(O)=C1Sc1ccccc1Cl (stereo not given)	-25.9% (inactive)	
O=C(O)c1csc(-n2[nH]c(-c3c(F)cccc3F)cc2=O)n1	-22.3% (inactive)	
Cc1ccc(NC(=O)c2cnc3cc(C)ccn3c2=O)c(C)c1	-50.3% [at 34.4 µM] (inactive)	
O=C(Cn1c2ncccc2c(=O)n1-c1ccccc1)Nc1ccc(Cl)cc1C(F)(F)F	-28.2% [at 34.4 µM] (inactive)	
C[S+](=O)([O-])c1ccc(-c2nnc3ccc(C(=O)NCCc4ccccc4F)cn23)cc1	-21.9% [at 34.4 µM] (inactive)	
COC(=O)c1ccc(NC(=O)CN(c2cccc(C(F)(F)F)c2)S(C)(=O)=O)cc1	-6.97% (inactive)	
CCN(CC)C(=O)c1ccc(Nc2ncnc3sc(C)c(C)c23)cc1		6.31 µM (active)
Cc1ccc(-c2ccccc2)n1-c1ccccc1C(=O)O		15.9 µM (active)
c1ccc(CCN(Cc2ccccc2)C2CCN(c3ccccc3)CC2)cc1	-12.4% (inactive)	
CN(C)c1ccc(NC(=O)c2cn(-c3ccccc3)nn2)cn1	-6.95% [at 34.4 µM] (inactive)	
Cc1ccc(N(C)S(=O)(=O)c2ccc(-c3cnc(C4CC4)o3)cc2)cc1	4.57% (inactive)	
CCOC(=O)COc1ccc2c(c1)c(C(=O)c1ccccc1)c(C)n2-c1ccc(OC)cc1	3.44% [at 34.4 µM] (inactive)	
CCOCCNC(=O)N1CCN(c2nc(C)cs2)CC1		14.1 µM (active)
CSc1sc(C(=O)NN)c2c1C(O)CCC2 (stereo not given)		22.5 µM (active)

Reference: PubChem BioAssay (NCATS)
